The values below come from ChEMBL document CHEMBL3988442, “University of Dundee, Small-Polar-MMV Screening Library” (2021).

The structures appear in SMILES notation.

This experiment addresses AMP-activated protein kinase, AMPK (Homo sapiens) (UniProt P54646+O43741+P54619+Q9UGJ0+Q9Y478+Q13131+Q9UGI9). Kind of experiment: AMP-dependent Kinase enzyme assay. An in vitro enzyme assay that detects ADP turnover that is directly proportional to AMPK activity. This uses naive AMPK that is activated during the assay with MK-8722. In kind it is functional. On the set-up: scale not given: direction of the effect not stated beside the values. The note with it: 30 µM.
For the molecule `CC1(C)OC(=O)N(CCCOc2ccc(F)cc2)C1=O`, the Percent Effect was -0.642%.
Turning to `Cc1nc(O)cc(CN2C[C@H](NC(=O)C3CCC3)[C@@H](C3CC3)C2)n1`, the Percent Effect is -2.67%.
Consider `COc1ccc(Br)cc1S(=O)(=O)N(C)Cc1ccc(N(C)C)cc1`, for which the Percent Effect is -1.52%.
As to `COCCCC1CCCN(Cc2c(C)ccc3ncccc23)C1` (stereo not given), the Percent Effect is -4.38%.
For `CC(C)c1cc(NCc2csc(C(C)C)n2)nc(N)n1` the value was -7.72%; for `COc1ccccc1CNC(=O)C(C)N1CC(n2cc(C)cn2)C1` (stereo not given), 3.01%.
Turning to `CSc1ccc(OCCN2CCNC(=O)C2C)cc1` (stereo not given), the Percent Effect is 6.4%.
As to `COCc1nc(C2CC2)nn1-c1ccccc1Cl`, the Percent Effect was -1.23%.
For `Cc1nc(CN2CCCC2Cn2cccn2)nc2ccccc12` (stereo not given), the Percent Effect was -8.75%.
With `CCn1cnnc1CNC(=O)N1CCOC(c2ccccc2Cl)C1` (stereo not given) the figure was 0.771%.
For `O=C(NCC[S+]([O-])Cc1ccccc1)c1ccc2[nH]c(=O)[nH]c2c1` (stereo not given) the value was 13.6%; for `COCCn1ccnc1C1CCN(C(=O)CSc2nnc(C)o2)CC1`, -0.22%; for `CN(Cc1ccsc1)C(=O)c1nc(N2CCCC2)ncc1Cl`, -1.6%.
On to `Cc1onc(-c2ccncc2)c1C(=O)NC1CCCOC1` (stereo not given), for which the Percent Effect was -0.537%.
With `CC(=O)NCc1ccc(C(=O)N2CCCc3c(F)ccc(C)c32)cc1` the figure was -0.0493%; with `O=S(=O)(Cc1nc(C2CC2)no1)c1ccccc1F`, 1.42%; with `CCCn1cc(-c2cc(C(=O)N(C)C)c3cccc(C)c3n2)cn1`, 7.04%.
With `O=C(Cn1[nH]c2ccccc2c1=O)N1CCCC(CC2CC2)(C(=O)O)C1` (stereo not given) the figure was -3.39%; with `O=C(O)CCn1ccc2c(nnc3c(-c4ccc(F)cc4)cnn32)c1=O`, 18.8%.
For `O=C(C1CCCCN1Cc1nccn1CC(F)(F)F)N1CCCC1` (stereo not given) the value was -9.13%; for `O=C(NCc1cccnc1N1CCCC(O)C1)c1ccc2[nH]nnc2c1` (stereo not given), -3.08%.
`CS(=O)(=O)NC1CCN(Cc2coc(-c3ccccc3)n2)CC1`: the Percent Effect is 0.161%.
For the molecule `Cc1cc(C2CCCN(Cc3nc(Cc4ccccc4)no3)C2)n[nH]1` (stereo not given), the Percent Effect turned out to be 3.74%.
With `CCN(CC)C(=O)N1CCOCC1c1c(C)nn(C)c1C` (stereo not given) the figure was 2.79%.
With `COc1ccccc1OCCN(C)Cc1c(C2CC2)[nH]c2ncccc12` the figure was 11.7%.
Consider `Cc1nc(CN2CCCCC2Cn2cccn2)nc2ccccc12` (stereo not given), for which the Percent Effect worked out at 0.0601%.
On to `CCOC(=O)C1(NC(=O)CCNc2cc(C)ccc2OC)CCCCC1`, for which the Percent Effect is 6.8%.
With `CCOC(=O)CC1CCCCN1C(=O)c1cccc2ccnn12` (stereo not given) the figure was -6.64%.
With `CN(Cc1cccs1)Cc1nnsc1Cl` the figure was 12.6%; with `CN(c1ncc(S(N)(=O)=O)s1)C1CCC1`, 5.05%; with `Cc1nc(C)c(C(C)NCc2cnc(N3CCOCC3)nc2)s1` (stereo not given), 7.71%.
With `N#CC1(NC(=O)c2ccc(F)cc2OC(F)F)CCOCC1` the figure was 1.96%; with `O=C(CN1CCC(c2nnc(C(F)(F)F)o2)CC1)Nc1cccc(Cl)c1`, -5.71%; with `Cc1cc(NC(=O)NCCC(=O)N2CCCc3ccccc32)no1`, -0.372%.
`O=C(NC1CCOCC1)c1cccc(C2CCCNC2)c1` (stereo not given): the Percent Effect was found to be 2.1%.
With `Cc1ccc(-c2noc(C3CCN3C(=O)c3ccn(C)n3)n2)s1` (stereo not given) the figure was 12%; with `Cc1cc(N(C)C)nc(N2CCn3c(nnc3C(C)C)C2)n1`, 8.26%; with `COc1ccc(CCNC(=O)c2ccc(=O)n(C)c2)c(Cl)c1`, 5.99%.
Consider `COc1c(F)cc(-c2cccc3c2OC(CN)C3)cc1F` (stereo not given), for which the Percent Effect is -4.2%.
With `Cc1nn(C)c(C)c1C1COCCN1C(=O)CSC(C)(C)C` (stereo not given) the figure was -7.18%.
